Where “and” joins values, the source holds several entries; their conditions need not be identical. Equal entries are not always repeated. The whole screen tested about 220,000 compounds, of which about 8,200 (3.7%) were called active. Only a selection was taken, and actives are over-represented in it overall. Values without a mark were called inactive.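 How the source made its calls: active means compounds that reduced the stress-induced luciferase reporter signal by more than about 70% of percent inhibition (limit read from the data); inactive means the rest.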
Assay: blockers of ER-stress CHOP reporter expression – cell-based, unfolded protein response, luciferase reporter, primary screen (AID 2732);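 further: 0% = tunicamycin plus vehicle and 100% = wells without tunicamycin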
Conditions: CHO-K1 CHOP-promoter luciferase, tunicamycin-induced, 15-18 h; at 10 µM; stronger effect = higher value

Compared with `O=C(NCc1cc(C(F)(F)F)cc(C(F)(F)F)c1)C1CC(c2cccc(F)c2)=NO1` (stereo unspecified), `CCc1cc(CNC(=O)CC2C(=O)NCCN2Cc2ccccc2C(F)(F)F)on1` (stereo unspecified) is higher in inhibition: 20.1% for the first, 20.4% for the second.

Going from `CN(C)c1ccc(/C=N/N(Cc2ccccc2)c2ccccc2)cc1` to `O=C(N/N=C/c1ccc(OCc2ccccc2)cc1)c1ccc(O)cc1`, the inhibition falls from 1.37% to -37.6%.

First: NC(=O)C1=CN(C2OC(COP(=O)(O)OP(=O)(O)OC[C@H]3O[C@@H](n4cnc5c(N)ncnc54)C(OP(=O)(O)O)[C@H]3O)C(O)C2O)C=CC1 (stereo partly specified)
Second: CCCn1c(C)cc(C(=O)COC(=O)c2c(C)nn(-c3ccccc3)c2C)c1C
The inhibition of the first is lower: -6.4% for the first, 52.2% for the second.

Compared with `CCC(=O)Nc1ccc2nc(C)n(Cc3ccccc3Cl)c(=O)c2c1`, `COc1ccccc1CNC(=O)Cn1c(=O)oc2cc(Cl)ccc21` is higher in inhibition: -4.28% for the first, 4.18% for the second.

First: O=C(NC1CCN(Cc2ccccc2)CC1)c1ccccc1F
Second: CC1CCN(CCC(=O)Nc2ccccc2)CC1
The inhibition of the first is higher: 22.9% for the first, -9.3% for the second.

Compared with `CC(C)NC(=O)c1ccc(Cl)cc1Cl`, `CN(C)NC(=O)c1csnc1-c1c(Cl)cccc1Cl` is lower in inhibition: 12.1% for the first, -5.93% for the second.

Compared with `Cc1sc2nc(CSCC(=O)Nc3c(Cl)cccc3Cl)[nH]c(=O)c2c1C`, `Cc1cccc(NC(=O)CSc2nnc(CCNC(=O)OC(C)(C)C)o2)c1C` is lower in inhibition: 0.31% for the first, -14.5% for the second.

Compared with `O=C(Nc1ccccc1)N1CCN(C2c3ccccc3-c3ccccc32)CC1`, `Cc1[nH]n(-c2ccccc2)c(=O)c1N=Nc1ccccc1C(=O)N1CCCCC1` is higher in inhibition: 12.3% for the first, 59.1% for the second.

Compared with `Cc1ccc(C)c2c1cc(C)c1nnc(SCC(=O)Nc3cccc(C(=O)O)c3)n12`, `O=C(CSc1nc2ccccc2s1)Nc1ccc(C(=O)O)cc1` is higher in inhibition: -9.73% for the first, -1.84% for the second.

First: Cc1ccc(CC(=O)Nc2ccc(OC(F)F)c(Cl)c2)cc1C
Second: CC(C)C(=O)Nc1ccc2oc(=O)ccc2c1
The inhibition of the first is higher: 62% for the first, 8.38% for the second.

Going from `CC(=O)N1CCN(CC(=O)Nc2ccc(SC(F)F)cc2)CC1` to `CCc1cc(C(=O)c2ccc(OC)cc2)c(NC(=O)CN2CCN(C)CC2)s1`, the inhibition falls from 16.9% to 9.91%.

Going from `CC(NC(=S)Nc1ccccc1)C(c1cccs1)N1CCOCC1` (stereo unspecified) to `CCC(C)NC(=O)c1c(N)n(/N=C/c2cccs2)c2nc3ccccc3nc12` (stereo unspecified), the inhibition rises from -3.16% to 67.4%.

Going from `Oc1c(Br)cc(/C=N/NC(=S)NCC2CCCO2)cc1Br` (stereo unspecified) to `Cc1cccc(NC(=S)NC(=O)c2ccc(Br)o2)c1`, the inhibition falls from 22.4% to -36.1%.

Compared with `O=C(Cc1ccccc1)NNC1CC(=O)N(c2ccc(Br)cc2)C1=O` (stereo unspecified), `O=C(CCC(=O)OCc1ccc(Cl)cc1)Nc1ccccc1` is lower in inhibition: 17% for the first, 0.59% for the second.

Going from `CC1=C(C)CC2C(=O)N(c3cccc4ccccc34)C(=O)C2C1` (stereo unspecified) to `O=c1[nH]c(SCc2cccc(F)c2)nc2ccccc12`, the inhibition falls from 19.9% to 8.81%.

Compared with `COc1cc(/C=C(\C#N)C(=O)Nc2ccc3ccccc3c2)c([N+](=O)[O-])cc1OC`, `COc1cc(C=O)c(Br)cc1OCC(=O)NCc1ccccc1` is higher in inhibition: -24.5% for the first, 18% for the second.

Going from `O=C(NCc1ccco1)C1CCCN1S(=O)(=O)c1ccccc1C(F)(F)F` (stereo unspecified) to `COc1cccc(OC)c1CN(C)C(=O)c1cnccc1C(F)(F)F`, the inhibition rises from 14.3% to 16.4%.

Compared with `Cc1ccccc1CSc1nnc(CCCCCNC(=O)OC(C)(C)C)o1`, `CCOCc1nnc(NC(=O)CSc2ccc(C)cc2)s1` is higher in inhibition: 12.7% for the first, 12.8% for the second.

Going from `NCC(=O)c1cccc2ccc[n+]([O-])c12` to `O=C(COC(=O)c1ccccn1)Nc1cccc2ccccc12`, the inhibition falls from -8.9% to -19.7%.

First: COc1ccc(S(=O)(=O)Nc2ccc(O)c(Sc3nc4ccccc4s3)c2)cc1
Second: C=C(C)CNC(=S)Nc1ccc(S(=O)(=O)Nc2cnc3ccccc3n2)cc1
The inhibition of the first is higher: 13.3% for the first, 11.6% for the second.

Going from `C/C(=N\NC(=O)CC(C)C)c1c(C(F)(F)F)[nH]n(-c2nc3ccccc3s2)c1=O` to `C=CCn1c(N)c(C(=O)OCC(C)C)c2nc3ccccc3nc21`, the inhibition rises from -21.3% to 18%.

Compared with `CCN(CC)c1ccc(/C=N/NC(=O)c2cnccn2)c(O)c1`, `CCOc1ccc(/C=N/NC(=O)CSc2ccccn2)cc1O` is lower in inhibition: 47.2% for the first, 3.02% for the second.

Going from `COC(=O)c1ccc(COc2cc([N+](=O)[O-])cc3cccnc23)cc1` to `N#Cc1ccc(C(=O)Nc2cccc3cccnc23)c(F)c1`, the inhibition falls from 5.56% to -2.37%.

First: CC(=O)N(OCc1ccc(OC(C)C)c(Cl)c1)C(C)=O
Second: Cn1c(SCC(=O)Nc2ccc(Cl)cc2)nc(O)cc1=O
The inhibition of the first is lower: -4.06% for the first, -3.96% for the second.

Going from `O=C(Nc1ccc(Cl)cc1)Nc1nnc(/C=C/c2ccccc2)s1` to `Cn1c(CC2Sc3ccccc3NC2=O)nnc1SCC(=O)c1ccc(Cl)cc1` (stereo unspecified), the inhibition falls from 46.8% to 11.3%.

Going from `Cc1ccc(-n2ncc3c(=O)[nH]cnc32)c(C)c1` to `Cc1ccc(N2CCN(S(=O)(=O)c3ccc(F)cc3)CC2)c(C)c1`, the inhibition rises from 31.6% to 47.5%.

Compared with `CCOc1ccc2nc(SC(CC)C(=O)Nc3cc(C)on3)sc2c1` (stereo unspecified), `COc1cc(SC)ccc1C(=O)Nc1cc(C)ccn1` is higher in inhibition: 27.5% for the first, 37.2% for the second.

First: CC(N=Cc1nc(-c2ccccc2)oc1O)c1ccccc1 (stereo unspecified)
Second: C/C(=N\N)c1c(-c2ccccc2)c2cc(Br)ccc2[nH]c1=O
The inhibition of the first is higher: 28.4% for the first, -1.78% for the second.

Going from `CCN(CC)CCNCC(=O)Nc1ccc(Oc2ccccc2)cc1` to `Cc1ccc(OC(=O)c2c(C)nn(-c3ccccc3)c2C)cc1`, the inhibition rises from -16.4% to 5.12%.

First: Cc1cc(C)c2cc(CN(Cc3nnnn3Cc3ccc(F)cc3)C3CCCC3)c(=O)[nH]c2c1
Second: Cc1cc2cc(CN(Cc3cccs3)Cc3nnnn3CC3CCCO3)c(=O)[nH]c2cc1C (stereo unspecified)
The inhibition of the first is lower: 8.91% for the first, 20.8% for the second.

First: CCOC(=O)c1c(N)sc2c1CCCC2=O
Second: Cc1ccsc1/C=N/NC(=O)Cc1cc(=O)[nH][nH]1
The inhibition of the first is lower: 4.68% for the first, 10.3% for the second.

Going from `COc1ccccc1CNC(=O)c1ccc(SC)cc1OC` to `Cc1ccc(CNC(=O)CC2Sc3ccccc3NC2=O)cc1` (stereo unspecified), the inhibition falls from 2.76% to -5.1%.

First: COC(=O)c1cc(C)sc1NC(=O)CC1Nc2ccccc2NC1=O (stereo unspecified)
Second: C/C(=N\Nc1cccc(C(=O)O)c1)c1ccc2c(c1)Nc1ccccc1S2
The inhibition of the first is higher: 51.1% for the first, -2.01% for the second.

Going from `COC(=O)c1noc(C)c1-c1ccnn1C(=O)c1ccc(Cl)cc1` to `Cc1noc(C)c1COC(=O)COc1ccc(-c2ccccc2)cc1`, the inhibition rises from -0.96% to 10.1%.

Going from `O=c1[nH]n(-c2cccc(Cl)c2)c2ncccc12` to `O=C1/C(=C/c2coc3ccc(O)cc3c2=O)SC(=S)N1c1ccccc1`, the inhibition falls from 9.34% to -12.8%.

First: CCOC(=O)COc1nc(C)cc(C(F)(F)F)c1C#N
Second: Nc1nc(SCCOc2ccccc2)n[nH]1
The inhibition of the first is higher: 16.9% for the first, -32% for the second.

First: CCNc1nc(NCC)nc(N(C)n2cnnc2)n1
Second: NC(=O)C1CCN(Cc2nc3c(Br)cc(Br)cc3c(=O)[nH]2)CC1
The inhibition of the first is lower: 2.32% for the first, 13.6% for the second.

In the case of `Oc1ccc(/C=N/N(Cc2ccccc2)c2ccccc2)cc1`, the inhibition was 97.5% (active).
With `CCN1CCN(c2cc3nc(C)n(Cc4ccccc4)c(=O)c3cc2NC(=O)c2ccccc2F)CC1` the inhibition was 95.7% (active).
In the case of `Cc1sc2nc(COC(=O)C(NC(=O)c3ccc(Cl)cc3Cl)C(C)C)[nH]c(=O)c2c1C` (stereo unspecified), the inhibition was 95.4% (active).
With `O=C(Cc1ccc(Cl)c(Cl)c1)Nc1ccc(SC(F)F)cc1` the inhibition was 88% (active).
For `Cc1ccc(N2C(=O)CC(Nc3cccc4ccccc34)C2=O)cc1` (stereo unspecified), the inhibition was 74.7% (active).
With `COc1ccc(NC(=O)/C(C#N)=C\c2cc(OC)c(OCc3ccc(C(=O)O)cc3)cc2Br)cc1` the inhibition was 103% (active).
For `O=[N+]([O-])c1c(NCCO)cc(Sc2nc3ccccc3s2)c2nonc12`, the inhibition was 108% (active).
In the case of `CC(C)Cn1c(N)c(C(=O)NCc2cccs2)c2nc3ccccc3nc21`, the inhibition was 89% (active).
With `O=C(CSc1ccccc1)Nc1nnc(/C=C/c2ccccc2)s1` the inhibition was 88.6% (active).
In the case of `Cc1ccc(-n2ncc3c(N4CCN(c5ccc(F)cc5)CC4)ncnc32)c(C)c1`, the inhibition was 83.8% (active).
With `CC(C)(C)C1CCC(OC(=O)CCC(=O)Nc2ccccc2)CC1` (stereo unspecified) the inhibition was 71.5% (active).
In the case of `CCOc1ccc2nc(/N=C/c3nc(-c4ccccc4)oc3O)sc2c1`, the inhibition was 73.9% (active).
With `N#Cc1ccccc1NC(=O)COc1c(Br)cc(Br)c2cccnc12` the inhibition was 88.1% (active).
For `Cc1cc(C)c2cc(CN(Cc3cccs3)Cc3nnnn3CC3CCCO3)c(=O)[nH]c2c1` (stereo unspecified), the inhibition was 76% (active).
For `O=C(Cn1c[n+](CC(=O)c2ccc([N+](=O)[O-])cc2)cn1)c1ccc([N+](=O)[O-])cc1`, the inhibition was -15.2% and -12.2%.
With `COc1cc(SC)ccc1C(=O)Nc1nc(C)cs1` the inhibition was 95.2% (active).
In the case of `CCc1cc(C(=O)OC)c(NC(=O)CC2Sc3ccc(C(F)(F)F)cc3NC2=O)s1` (stereo unspecified), the inhibition was 72.2% (active).
For `O=C(NC(=S)Nc1ccc2oc(=O)ccc2c1)c1ccc(-c2cccc(Cl)c2Cl)o1`, the inhibition was 80.2% (active).
In the case of `Clc1cccc(CN2COc3c(cc(Cl)c4cccnc34)C2)c1`, the inhibition was 108% (active).
With `CCNc1nc(SCCOc2ccccc2)nc(N(C)C)n1` the inhibition was 90.8% (active).
With `Cc1nn(-c2ccccc2)c(C)c1C(=O)OCC(=O)NC(=O)NC1CCCCC1` the inhibition was 71.2% (active).
In the case of `NC(N)=Nc1nc2ccc(Br)cc2c(=O)[nH]1`, the inhibition was 74.1% (active).

Reference: PubChem BioAssay AID2732 (Emory University Molecular Libraries Screening Center, 2010)
